PubChem BioAssay (EPA / NIEHS)
Inconclusive results are not listed. The source made the active and inactive calls. How the source made its calls: active means hit-call score of the fitted dose curve at least 0.9, where 1 is the maximum; inconclusive means response in the unintended direction; inactive means score below 0.9.

What was measured:
[1] = molecular target: Peroxisome proliferator-activated receptor gamma (Homo sapiens) (UniProt P37231); assay: ATG_PPARg_TRANS: Attagene TRANS-FACTORIAL HepG2 Assay for human Peroxisome Proliferator-activated Receptor-gamma (PPARg) (AID 2283007)
How it was run: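 Chimeric NR-Gal4 transactivation is measured in transiently transfected HepG2 cells by reporter mRNA induction at 24 h. Detection uses RT-PCR with fluorescent labelling and capillary electrophoresis; DMSO defines baseline.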

[2] = molecular target: human RAR-related Orphan Receptor gamma (RORg), RORC (gene 6097) (UniProt P51449); assay: ATG_RORg_TRANS: Attagene TRANS-FACTORIAL HepG2 Assay for human RAR-related Orphan Receptor gamma (RORg) (AID 2283011);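 on AC50: potency for induction of reporter transcripts above DMSO so activators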
How it was run: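 Transient MRTU transfection of HepG2 (TRANS format, exogenous NR-Gal4 chimera). 24 h dosing. Total RNA → oligo(dT) RT → PCR → 6-FAM labelling → HpaI cut → CE. Gain vs DMSO.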

[3] = molecular target: Retinoic acid receptor RXR-alpha (Homo sapiens) (UniProt P19793); assay: ATG_RXRa_TRANS: Attagene TRANS-FACTORIAL HepG2 Assay for human Retinoid X Receptor alpha (RXRa) (AID 2283012)
How it was run: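 TRANS format reporting activity of exogenous RXRa-Gal4 chimera in transiently transfected HepG2, 24 h exposure. Reporter transcripts quantified by RT-PCR with capillary electrophoresis, with gain of signal scored relative to DMSO.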

[4] = molecular target: Nuclear receptor subfamily 1 group I member 2 (Homo sapiens) (UniProt O75469); assay: ATG_PXR_TRANS: Attagene TRANS-FACTORIAL HepG2 Assay for human Pregnane X Receptor (PXR) (AID 2283008)
How it was run: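 Trans-factorial format: exogenous NR-Gal4 fusion activity, not endogenous factor, in transfected human HepG2 liver cells. After 24 h dosing, RNA isolated, reverse-transcribed, amplified and resolved by capillary electrophoresis; induction scored versus DMSO.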

[5] = molecular target: human Retinoic Acid Receptor gamma (RARg), RARG (gene 5916) (UniProt P13631); assay: ATG_RARg_TRANS: Attagene TRANS-FACTORIAL HepG2 Assay for human Retinoic Acid Receptor gamma (RARg) (AID 2283009)
How it was run: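 Transactivation of exogenous RARg-Gal4 fusion measured as reporter transcript induction after 24 h in transfected HepG2 cells. RNA reverse-transcribed, amplified, fluorescently labeled and resolved by capillary electrophoresis; increase relative to DMSO.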

[6] = molecular target: human RAR-related Orphan Receptor beta (RORb), RORB (gene 6096) (UniProt Q92753); assay: ATG_RORb_TRANS: Attagene TRANS-FACTORIAL HepG2 Assay for human RAR-related Orphan Receptor beta (RORb) (AID 2283010)
How it was run: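 Read-out is reporter mRNA induction, quantified by RT-PCR with fluorescent capillary electrophoresis, 24 h post-dose in transiently transfected HepG2 expressing exogenous NR-Gal4 chimera. Activity fitted upward versus DMSO.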

Chain of Peroxisome proliferator-activated receptor gamma (Homo sapiens) (P37231 whole entry, looked up, the tested form may be a part): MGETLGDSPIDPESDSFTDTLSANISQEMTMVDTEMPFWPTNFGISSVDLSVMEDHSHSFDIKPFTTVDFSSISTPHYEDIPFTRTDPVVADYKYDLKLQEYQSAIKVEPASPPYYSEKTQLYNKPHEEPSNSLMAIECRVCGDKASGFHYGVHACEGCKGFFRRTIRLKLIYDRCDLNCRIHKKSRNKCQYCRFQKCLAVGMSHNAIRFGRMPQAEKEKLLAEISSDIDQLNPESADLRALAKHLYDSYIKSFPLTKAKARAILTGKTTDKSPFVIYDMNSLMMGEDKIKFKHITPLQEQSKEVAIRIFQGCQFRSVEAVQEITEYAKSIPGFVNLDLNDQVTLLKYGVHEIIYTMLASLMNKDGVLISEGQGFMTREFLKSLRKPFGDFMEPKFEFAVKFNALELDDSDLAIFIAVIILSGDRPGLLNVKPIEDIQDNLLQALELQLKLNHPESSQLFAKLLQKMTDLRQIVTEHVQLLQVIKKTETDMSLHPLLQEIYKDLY
Chain of Retinoic acid receptor RXR-alpha (Homo sapiens) (P19793 whole entry, looked up, the tested form may be a part): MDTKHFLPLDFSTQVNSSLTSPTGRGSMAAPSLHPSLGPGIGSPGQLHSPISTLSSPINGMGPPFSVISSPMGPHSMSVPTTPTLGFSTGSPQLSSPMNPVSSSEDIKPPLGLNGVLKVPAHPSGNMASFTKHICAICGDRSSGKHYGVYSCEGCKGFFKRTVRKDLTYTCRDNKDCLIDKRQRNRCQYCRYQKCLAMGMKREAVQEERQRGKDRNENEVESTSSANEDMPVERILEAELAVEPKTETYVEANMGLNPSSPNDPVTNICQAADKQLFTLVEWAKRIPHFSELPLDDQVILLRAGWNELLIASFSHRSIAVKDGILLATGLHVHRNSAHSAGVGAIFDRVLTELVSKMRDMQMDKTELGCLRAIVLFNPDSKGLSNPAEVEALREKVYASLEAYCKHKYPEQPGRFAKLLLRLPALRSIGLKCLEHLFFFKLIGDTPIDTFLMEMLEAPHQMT
Chain of human RAR-related Orphan Receptor gamma (RORg), RORC (gene 6097) (P51449 whole entry, looked up, the tested form may be a part): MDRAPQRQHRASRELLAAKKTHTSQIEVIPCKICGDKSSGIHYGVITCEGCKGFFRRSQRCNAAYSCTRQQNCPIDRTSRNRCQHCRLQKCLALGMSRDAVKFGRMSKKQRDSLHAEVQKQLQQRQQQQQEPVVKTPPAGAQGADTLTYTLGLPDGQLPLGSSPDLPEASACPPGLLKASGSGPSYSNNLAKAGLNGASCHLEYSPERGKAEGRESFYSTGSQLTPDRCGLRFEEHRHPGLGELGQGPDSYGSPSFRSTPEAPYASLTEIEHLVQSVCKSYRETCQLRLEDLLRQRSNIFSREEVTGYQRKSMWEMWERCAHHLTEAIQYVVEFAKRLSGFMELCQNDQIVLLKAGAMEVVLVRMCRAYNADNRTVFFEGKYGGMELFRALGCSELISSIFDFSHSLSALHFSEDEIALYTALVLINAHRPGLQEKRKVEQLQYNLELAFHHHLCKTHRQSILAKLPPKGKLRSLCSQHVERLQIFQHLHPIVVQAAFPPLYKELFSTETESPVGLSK
Chain of human Retinoic Acid Receptor gamma (RARg), RARG (gene 5916) (P13631 whole entry, looked up, the tested form may be a part): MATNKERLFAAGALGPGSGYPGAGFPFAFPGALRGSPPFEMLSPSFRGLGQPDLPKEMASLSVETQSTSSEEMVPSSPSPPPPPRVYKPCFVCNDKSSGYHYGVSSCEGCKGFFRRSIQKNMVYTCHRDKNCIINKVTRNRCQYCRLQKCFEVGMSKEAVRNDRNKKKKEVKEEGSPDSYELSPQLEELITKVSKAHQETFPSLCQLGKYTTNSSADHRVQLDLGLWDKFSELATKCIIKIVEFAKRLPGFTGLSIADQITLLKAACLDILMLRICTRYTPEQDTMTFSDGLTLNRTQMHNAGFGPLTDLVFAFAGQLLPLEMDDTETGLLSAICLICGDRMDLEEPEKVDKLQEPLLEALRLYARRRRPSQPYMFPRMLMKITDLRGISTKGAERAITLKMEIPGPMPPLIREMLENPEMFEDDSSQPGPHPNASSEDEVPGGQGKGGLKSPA
Chain of human RAR-related Orphan Receptor beta (RORb), RORB (gene 6096) (Q92753 whole entry, looked up, the tested form may be a part): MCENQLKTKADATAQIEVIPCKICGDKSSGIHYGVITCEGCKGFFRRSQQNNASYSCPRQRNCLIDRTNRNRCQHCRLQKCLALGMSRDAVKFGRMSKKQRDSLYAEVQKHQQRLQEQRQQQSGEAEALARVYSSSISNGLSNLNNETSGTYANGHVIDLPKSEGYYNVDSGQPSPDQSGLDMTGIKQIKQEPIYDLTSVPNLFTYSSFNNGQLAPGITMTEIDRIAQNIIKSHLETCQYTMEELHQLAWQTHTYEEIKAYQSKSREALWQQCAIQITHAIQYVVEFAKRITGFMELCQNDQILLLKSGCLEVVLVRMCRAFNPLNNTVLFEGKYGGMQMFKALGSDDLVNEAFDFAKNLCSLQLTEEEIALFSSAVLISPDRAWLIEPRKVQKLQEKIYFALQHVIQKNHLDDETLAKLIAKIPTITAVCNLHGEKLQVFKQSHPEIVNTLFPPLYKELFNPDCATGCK
Chain of Nuclear receptor subfamily 1 group I member 2 (Homo sapiens) (O75469 whole entry, looked up, the tested form may be a part): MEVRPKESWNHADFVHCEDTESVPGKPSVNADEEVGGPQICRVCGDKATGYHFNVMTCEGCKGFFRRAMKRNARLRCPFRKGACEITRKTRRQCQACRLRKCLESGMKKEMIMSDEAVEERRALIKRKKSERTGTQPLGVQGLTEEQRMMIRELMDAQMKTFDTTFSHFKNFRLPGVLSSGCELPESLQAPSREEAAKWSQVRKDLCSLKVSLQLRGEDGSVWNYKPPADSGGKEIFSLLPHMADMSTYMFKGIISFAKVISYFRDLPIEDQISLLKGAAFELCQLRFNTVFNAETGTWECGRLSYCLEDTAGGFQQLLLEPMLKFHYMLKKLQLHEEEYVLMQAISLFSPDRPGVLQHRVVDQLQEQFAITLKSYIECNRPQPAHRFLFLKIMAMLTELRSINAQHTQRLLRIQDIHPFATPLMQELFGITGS

SMILES: OCCCS
- outcome [1]: inactive
- outcome [2]: inactive
- outcome [3]: inactive

SMILES: CNC(=S)N(C)C
- outcome [1]: inactive
- outcome [4]: inactive
- outcome [2]: inactive
- outcome [3]: inactive

SMILES: O=C1CCCCCN1SSN1CCCCCC1=O
- outcome [1]: inactive
- outcome [2]: inactive
- outcome [3]: inactive

SMILES: Cc1cc(=O)n(-c2ccccc2)n1C
- outcome [4]: inactive
- outcome [5]: inactive
- outcome [6]: inactive
- outcome [2]: inactive
- outcome [3]: inactive

SMILES: C=C(C)C(=O)OCCO
- outcome [1]: inactive
- outcome [5]: inactive
- outcome [6]: inactive
- outcome [2]: inactive

SMILES: C1=CCCC1
- outcome [4]: inactive
- outcome [5]: inactive
- outcome [2]: inactive
- outcome [3]: inactive

SMILES: O=CN1CCCCC1
- outcome [3]: inactive

SMILES: C=C(C)[C@H]1CC=C(C)CC1
- outcome [4]: inactive
- outcome [5]: inactive
- outcome [6]: inactive
- outcome [3]: inactive

SMILES: Cc1ccc(N/N=c2\c(=O)cc/c(=N/Nc3ccc(S(=O)(=O)O)cc3)c2=O)c(C)c1
- outcome [1]: inactive
- outcome [6]: inactive
- outcome [3]: inactive

SMILES: CCOc1ccc(N)c([N+](=O)[O-])c1
- outcome [4]: inactive
- outcome [3]: inactive

SMILES: O=C1C=CC(=O)O1
- outcome [6]: inactive
- outcome [2]: inactive

SMILES: CCOC(=O)c1ccc(N(C)C)cc1
- outcome [1]: inactive
- outcome [2]: inactive

SMILES: COc1c2ccoc2cc2oc(=O)ccc12
- outcome [1]: inactive
- AC50 [4]: 36.6 µM (active)
- outcome [2]: inactive
- outcome [3]: inactive

SMILES: COc1ccc(-c2coc3cc(O)ccc3c2=O)cc1
- outcome [1]: inactive
- outcome [4]: inactive
- outcome [3]: inactive

SMILES: Cc1ccc2oc(=O)ccc2c1
- outcome [1]: inactive
- outcome [6]: inactive
- outcome [3]: inactive

SMILES: Nc1ccc(Cl)cc1Cl
- outcome [4]: inactive
- outcome [2]: inactive
- outcome [3]: inactive

SMILES: CC(=O)Nc1nnc(S(N)(=O)=O)s1
- outcome [6]: inactive
- outcome [3]: inactive

SMILES: COc1ccc([C@@H]2CC(=O)c3c(O)cc(O[C@@H]4O[C@H](CO[C@@H]5O[C@@H](C)[C@H](O)[C@@H](O)[C@H]5O)[C@@H](O)[C@H](O)[C@H]4O)cc3O2)cc1OC
- outcome [1]: inactive
- outcome [5]: inactive
- outcome [3]: inactive

SMILES: O=C(/C=C/C=C/c1ccc2c(c1)OCO2)N1CCCCC1
- AC50 [1]: 6.43 µM (active)
- AC50 [4]: 0.893 µM (active)
- outcome [3]: inactive

SMILES: SCCc1cnccn1
- outcome [1]: inactive
- outcome [4]: inactive
- outcome [2]: inactive
- outcome [3]: inactive

SMILES: CC1=CC[C@H](C(C)C)C=C1
- AC50 [1]: 27.9 µM (active)
- outcome [2]: inactive
- outcome [3]: inactive

SMILES: C=CC(=O)OCCC(=O)O
- outcome [1]: inactive
- outcome [2]: inactive

SMILES: CO[Si](CCC1CCC2OC2C1)(OC)OC (centres undefined)
- outcome [1]: inactive
- outcome [2]: inactive
- outcome [3]: inactive

SMILES: COC(=O)c1cc(Cl)ccc1[N+](=O)[O-]
- AC50 [1]: 19.7 µM (active)
- outcome [4]: inactive
- outcome [3]: inactive

SMILES: O=C(O)C(c1ccc(Cl)cc1)c1ccc(Cl)cc1
- outcome [4]: inactive

SMILES: CC(C)(C)C(=O)C=Cc1ccc(Cl)cc1
- AC50 [1]: 26.6 µM (active)
- AC50 [4]: 26.2 µM (active)
- AC50 [2]: 24.4 µM (active)
- outcome [3]: inactive

SMILES: C=C(C)C(=O)OCCOc1ccccc1
- AC50 [1]: 28.5 µM (active)
- AC50 [3]: 26.5 µM (active)

SMILES: CCCCCc1ccc(Cl)cc1
- outcome [1]: inactive
- outcome [2]: inactive

SMILES: CCCCCCCCCCOS(=O)(=O)O
- AC50 [1]: 22.6 µM (active)
- outcome [4]: inactive
- outcome [3]: inactive

SMILES: CCc1ccc2c(c1)C(=O)c1ccccc1C2=O
- AC50 [1]: 24.3 µM (active)
- outcome [3]: inactive

SMILES: CC1=CC[C@H]2C[C@@H]1C2(C)C
- outcome [1]: inactive
- outcome [4]: inactive
- outcome [2]: inactive
- outcome [3]: inactive

SMILES: COC(=O)/C=C\C(=O)O
- AC50 [1]: 35.2 µM (active)
- outcome [5]: inactive
- outcome [2]: inactive

SMILES: CC(=O)Oc1ccc(C(C)=O)cc1
- outcome [5]: inactive
- outcome [6]: inactive
- outcome [3]: inactive

SMILES: COC(=O)c1ccccc1OC
- outcome [4]: inactive

SMILES: CC(C)(C)c1ccc(OC(=O)c2ccccc2O)cc1
- outcome [1]: inactive
- outcome [4]: inactive
- outcome [3]: inactive

SMILES: Cc1cccc(OCCOc2cccc(C)c2)c1
- AC50 [1]: 25.7 µM (active)
- outcome [4]: inactive
- outcome [3]: inactive
